{"source": "paper PMC7819943", "about": "“Rice protein-binding microarrays: a tool to detect cis-acting elements near promoter regions in rice”", "note": "Over roughly 35,000 sequences, “fluorescence intensity (a.u.)” has its median near 10,000; the highest 2% begin near 52,000. This is one part of a sample in which the highest values are shown more often than they occur."}
{"biological_target": "T1, OsWOX13 (Oryza sativa, UniProt Q5QMM3 1-267)", "T1 sequence": "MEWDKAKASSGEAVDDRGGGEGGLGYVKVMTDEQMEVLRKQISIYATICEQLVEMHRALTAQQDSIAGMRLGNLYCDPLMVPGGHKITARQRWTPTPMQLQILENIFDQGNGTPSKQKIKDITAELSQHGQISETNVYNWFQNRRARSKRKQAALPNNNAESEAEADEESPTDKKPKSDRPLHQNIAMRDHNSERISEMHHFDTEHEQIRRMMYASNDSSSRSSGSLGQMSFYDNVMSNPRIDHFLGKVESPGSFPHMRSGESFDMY", "experiment": "protein-binding microarray (RPBM); PBS, 2% BSA, 51.3 ng/ul salmon testes DNA, 50 uM zinc acetate, 200 nM TF, 25 C, 1 h; high values mean tight binding", "settings": "protein: recombinant; tags: N-terminal polyhistidine and DsRed monomer fusion (pET32a); label: CyDye5-dUTP incorporated in the synthesized complementary strand; 3' TTTTT single-stranded linker to array surface; dsDNA, one strand shown", "outline": "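Binding signal is reported as fluorescence intensity per feature (arbitrary units) from an Axon 4000B scanner. Incubation used 200 nM of each Ni–NTA-purified, N-terminally polyhistidine- and DsRed-fused transcription factor from E. coli BL21-CodonPlus on a double-stranded custom Agilent array for 1 h at 25 °C, with 50 µM zinc acetate in the buffer, followed by washing.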"}
{"sequence": "AATGATGATTGATGGGTCATGGCACAAGGACGCTAAACCGCGGAGTCACCTAGTGCAG", "binding signal": "40700 fluorescence intensity (a.u.)"}
{"sequence": "TTAACATGTAATCAATTAAATACTAATTATTATAAACGTGCGGAGTCACCTAGTGCAG", "binding signal": "53100 fluorescence intensity (a.u.)"}
{"sequence": "GTTGTACCACTGATTGGACTGCCTGCTTACCGATAATTAACGGAGTCACCTAGTGCAG", "binding signal": "24500 fluorescence intensity (a.u.)"}
{"sequence": "ATATTATTTATAAATTGTGTGTGCAACTGACTTGTGGGCCCGGAGTCACCTAGTGCAG", "binding signal": "3490 fluorescence intensity (a.u.)"}
{"sequence": "TATCTGATGAGAGCAGATTGCCACACATCACAGCATGCAGCGGAGTCACCTAGTGCAG", "binding signal": "10300 fluorescence intensity (a.u.)"}
{"sequence": "CAGAATTTACAAAATGGATTGACCAAAAGCCTAATTAATTCGGAGTCACCTAGTGCAG", "binding signal": "7770 fluorescence intensity (a.u.)"}
{"sequence": "CTATTAAATTGATTATATATGATTTGTAGTTTATAGTTGGCGGAGTCACCTAGTGCAG", "binding signal": "65100 fluorescence intensity (a.u.)"}
{"sequence": "ACACTAAATTATTCTACCCACAAATTAAATAATTGAAATACGGAGTCACCTAGTGCAG", "binding signal": "9290 fluorescence intensity (a.u.)"}
{"sequence": "AAATAAATTAATATAACTTATAAAGCAGCTTTTGTATAATCGGAGTCACCTAGTGCAG", "binding signal": "13600 fluorescence intensity (a.u.)"}
{"sequence": "GCAAATTAATTAACTAATTAATTAAACACCCAACTAATCTCGGAGTCACCTAGTGCAG", "binding signal": "63700 fluorescence intensity (a.u.)"}
{"sequence": "AGAGAATTGAATTAATCCGTGTGATATATCACTAAAATTCCGGAGTCACCTAGTGCAG", "binding signal": "5900 fluorescence intensity (a.u.)"}
{"sequence": "TTCTTGATGGAAATTGAAATTGTGTGTGTGGGATGCAGGACGGAGTCACCTAGTGCAG", "binding signal": "46400 fluorescence intensity (a.u.)"}
{"sequence": "CCAAATTAAGTGGAAATTAATTTGCAAGCTGAGAACGATGCGGAGTCACCTAGTGCAG", "binding signal": "55000 fluorescence intensity (a.u.)"}
{"sequence": "TGTGTCATGTTCTGATTGGCTGTGGTTGGTTTGATTTTCTCGGAGTCACCTAGTGCAG", "binding signal": "21100 fluorescence intensity (a.u.)"}
{"sequence": "AATAACACAATTGTTGATAATTGTTGGATTACTTTGTGAGCGGAGTCACCTAGTGCAG", "binding signal": "16000 fluorescence intensity (a.u.)"}
{"sequence": "TCTAAATTTTCATGACATGGTACCATACTACAAATCCATCCGGAGTCACCTAGTGCAG", "binding signal": "9500 fluorescence intensity (a.u.)"}
{"sequence": "CTTGTTATTGAATAATGGATTAACTAACTAATAACTAACGCGGAGTCACCTAGTGCAG", "binding signal": "12800 fluorescence intensity (a.u.)"}
{"sequence": "ATTAGGTGTTTCCAGTTAATTAAAGTCATGTAGTACGGATCGGAGTCACCTAGTGCAG", "binding signal": "3680 fluorescence intensity (a.u.)"}
{"sequence": "CCCAATTAATTACAATGGGCCACACGCTCGTGGCCCAACTCGGAGTCACCTAGTGCAG", "binding signal": "10900 fluorescence intensity (a.u.)"}
{"sequence": "AAACCATTGCAAATTAACTCTCCAAATGGTTTCAGAGACGCGGAGTCACCTAGTGCAG", "binding signal": "4040 fluorescence intensity (a.u.)"}
{"sequence": "TACGCTATACGCAGTAATTGATATATATAATCTTCATGGTCGGAGTCACCTAGTGCAG", "binding signal": "8920 fluorescence intensity (a.u.)"}
{"sequence": "CCAAATGGGACAAAAGATTGAAAAGAAAACTGACAGCCGCCGGAGTCACCTAGTGCAG", "binding signal": "13900 fluorescence intensity (a.u.)"}
{"sequence": "GTCCCAATGATTGCCAGCCCCGGTGGACGGGTGTAGAAGCCGGAGTCACCTAGTGCAG", "binding signal": "38100 fluorescence intensity (a.u.)"}
{"sequence": "CTTTTAAATGTAGTATAATTATATTATAACTAATAACTAGCGGAGTCACCTAGTGCAG", "binding signal": "18300 fluorescence intensity (a.u.)"}
{"sequence": "ATAACTATTTAATTGACATGCAATAAATATAAATGGGTAGCGGAGTCACCTAGTGCAG", "binding signal": "52600 fluorescence intensity (a.u.)"}
{"sequence": "TATAATTGACATGCAATTATAATAACGTGGGTTAAATATACGGAGTCACCTAGTGCAG", "binding signal": "33800 fluorescence intensity (a.u.)"}
{"sequence": "CCAAATTCATCTTAATGTTTGATTATGATCAGCATCTTATCGGAGTCACCTAGTGCAG", "binding signal": "4610 fluorescence intensity (a.u.)"}
{"sequence": "TCTAAATTGTATTTCTATATGGACTCTAGTCTCCTCTTCACGGAGTCACCTAGTGCAG", "binding signal": "14000 fluorescence intensity (a.u.)"}
{"sequence": "AGCTCTGATTGAATTAGCTAATTATGGTTGCACGTCTAAGCGGAGTCACCTAGTGCAG", "binding signal": "59600 fluorescence intensity (a.u.)"}
{"sequence": "CGTCTAATTAAGCGTAGACGATCTGATTCGCTAGCTCGCACGGAGTCACCTAGTGCAG", "binding signal": "10600 fluorescence intensity (a.u.)"}
{"sequence": "GAAACGTGATTCAAATGATTATTCAGGTACAATAATCTTACGGAGTCACCTAGTGCAG", "binding signal": "8070 fluorescence intensity (a.u.)"}
{"sequence": "GAACAATAGATTAATATATAATTAAATAAATATTAGTCAACGGAGTCACCTAGTGCAG", "binding signal": "25100 fluorescence intensity (a.u.)"}
{"sequence": "TAAACATCTGATTAGCTAAAAGTGTTTAATTAGATTTCCACGGAGTCACCTAGTGCAG", "binding signal": "21800 fluorescence intensity (a.u.)"}
{"sequence": "AGTCAAATTAATCACGCAGCTGAATGCTGAATAATGTGTCCGGAGTCACCTAGTGCAG", "binding signal": "24000 fluorescence intensity (a.u.)"}
{"sequence": "GAAATAATTAATCAATTAACGCTGATGTGTGAGCTGCGTACGGAGTCACCTAGTGCAG", "binding signal": "53800 fluorescence intensity (a.u.)"}
{"sequence": "TACAATCTGATTAATTAATTAGCACGGAAAATAATGTCAACGGAGTCACCTAGTGCAG", "binding signal": "59200 fluorescence intensity (a.u.)"}
{"sequence": "TCCCCTCTGATTAATTAATTAATTAATTAATTAGCTAAAACGGAGTCACCTAGTGCAG", "binding signal": "65500 fluorescence intensity (a.u.)"}
{"sequence": "TATTAATTTGTAATTAATATTGAATAACGCTGCGTGAGTACGGAGTCACCTAGTGCAG", "binding signal": "45900 fluorescence intensity (a.u.)"}
{"sequence": "CAGTTGATTGGCCGACGTTATGATATGGTAGCTGAATTAGCGGAGTCACCTAGTGCAG", "binding signal": "44100 fluorescence intensity (a.u.)"}
{"sequence": "TCCTCTCTTAATTAATTATTAGCTCGTGTTAATTGTTAAACGGAGTCACCTAGTGCAG", "binding signal": "32800 fluorescence intensity (a.u.)"}
{"sequence": "TTACAAGACTTTCAATTATTATCCACATTTATATAGATGTCGGAGTCACCTAGTGCAG", "binding signal": "7150 fluorescence intensity (a.u.)"}
{"sequence": "CACCAATCAGGGTTCCAAGTAGAAGAGGTGGGCAGAGAGCCGGAGTCACCTAGTGCAG", "binding signal": "6870 fluorescence intensity (a.u.)"}
{"sequence": "GATAATTTGGTCATTGCTAAAATATTTGGGAAAAGTTAGCCGGAGTCACCTAGTGCAG", "binding signal": "23700 fluorescence intensity (a.u.)"}
{"sequence": "TTATAATTGGAAAATAAATGAAGGGTTATAATTAAATGAACGGAGTCACCTAGTGCAG", "binding signal": "12000 fluorescence intensity (a.u.)"}
{"sequence": "CTAAGCTGTGATTTCTTTTCTTTATGTCACCACCTCCAAACGGAGTCACCTAGTGCAG", "binding signal": "3460 fluorescence intensity (a.u.)"}
{"sequence": "TTAATTAGACTGACATGTGGGGTCCGCGTGGGTCCCACCACGGAGTCACCTAGTGCAG", "binding signal": "20200 fluorescence intensity (a.u.)"}
{"sequence": "TAGTCGTGTCAATTTGGAAAATTGGAAAGCCGTGGGGAGACGGAGTCACCTAGTGCAG", "binding signal": "11400 fluorescence intensity (a.u.)"}
